assay: binders from COS7 lysate, DM2A8 probe, primary screen, torsin A project, cell lysate, small-molecule microarray, fluorescence 635/667 (AID 1065); conditions: higher = more signal, COS7 lysate expressing mutant human TOR1A

| Compound | composite z-score |
| --- | --- |
| [N-]=[N+]=Nc1ccccc1[C@H]1OC(c2ccc(OCCCO)cc2)=N[C@@]1(Cc1ccccc1)C(=O)N1CCCCC1 | -0.182 |
| CCCNC(=O)[C@@]1(c2ccc([N+](=O)[O-])cc2)CC(=O)N(C2CCCCC2)[C@@H]1c1ccc(CO)cc1 | 0.256 |
| CN1C(=O)C2C=CC(C(O)c3ccccn3)N(N(c3ccccc3)c3ccccc3)C2C1=O (stereo not given) | 0.0014 |
| COCCOC(=O)N1C(=O)[C@@]2(c3cc(C#CC4=CCCCC4)ccc31)[C@H](c1ccc(O)cc1)N1[C@H](c3ccccc3)[C@H](c3ccccc3)OC(=O)[C@H]1[C@@H]2C(=O)N1CCN(c2ncccn2)CC1 | -0.0653 |
| C[N+](C)(C)CCCCCCNC(=O)[C@H]1C[C@H]2C(=O)N[C@@H](Cc3ccccc3)C(=O)N2[C@H]1c1ccc(O)cc1 | 0.375 |
| O=C1NC(=O)C2C1C=CC(C(O)c1cccc3ccccc13)N2Nc1ccc(Cl)cc1Cl (stereo not given) | -0.974 |
| COC(=O)[C@@]1(Cc2ccc(F)cc2)[C@H]2c3cc(C(=O)N4CCCC4)n(CCc4ccc(O)c(O)c4)c3C[C@H]2CN1C(=O)c1ccccc1 | 0.109 |
| O=C(CS)NCCCCCCNC(=O)[C@H]1C[C@H]2C(=O)N[C@@H](Cc3ccccc3)C(=O)N2[C@H]1c1ccc(O)cc1 | 0.375 |
| C#CCN([C@@H](Cc1ccc(O)cc1)C(=O)OC)[C@@H](/C=C/C1CC1)[C@H](O)Cc1ccccc1 | -0.112 |
| CCOC(=O)c1ccc(NC(=O)O[C@H]2[C@H](OC(=O)Nc3ccc4c(c3)OCO4)[C@@H](OC(=O)Nc3ccc4c(c3)OCO4)[C@@H](OC)O[C@@H]2CO)cc1 | 0.816 |

— PubChem BioAssay
